High-throughput results deposited in PubChem by National Center for Advancing Translational Sciences (NCATS).
The list is not random: actives were taken first. Their share in the collection is about 3.7%.
Tau FP inhib – inhibitors of human tau fibril formation. Potency, µM (highest dose often 57.7 µM), without a hit: at the top dose activity, negative = inhibition, most hits filed as inhibitors. hit rate 0.39% among 280,000. K18 P301L tau heparin fibrillization, Alexa594 FP, 6 h. AID 1468. P10636; note: % is set by controls: 0 for no effect and ±100 for the full control effect; nearly all actives have a fitted effect of over 55% in size
Target sequence (P10636 561-689 P618L limits assumed): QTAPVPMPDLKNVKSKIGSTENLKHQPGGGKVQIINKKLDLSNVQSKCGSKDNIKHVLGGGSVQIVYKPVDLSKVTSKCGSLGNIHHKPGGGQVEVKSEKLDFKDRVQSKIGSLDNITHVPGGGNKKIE
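Read-out: fluorescence polarization of Alexa 594-labeled tau (0.24 uM), 555 nm excitation, 632 nm emission. Mixtures held 15 uM unlabeled K18 P301L, compound and 20 uM heparin, pH 7 acetate buffer, incubated 6 hr at 37 C.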
HttQ103 aggreg – mutant huntingtin aggregation inhibition. AID 1688. PC12 HttQ103-GFP aggregates, Acumen cytometry, 40 h. Potency, µM (doses to about 46.1 µM), for inactives: at the top dose activity change, negative = inhibition, hits mostly inhibitors. hit rate 1.1% among 220,000; note: % is set by controls: 0 for no effect and ±100 for the full control effect; nearly all actives have a fitted effect of over 60% in size
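Steps: seed 1500 PC12 HTTQ103-GFP cells/well; add tebufenozide, 100 nM final; add compound titration; add ATPLite reagent; quantify GFP aggregates by laser scanning cytometry.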
HTT ATP protect – protects HTT-Q103 PC12 cells, measured by ATP | Potency, µM (top dose mostly 56.4 µM), without a hit: cytoprotection (ATP increase), actives largely listed as activators | hit rate 0.14% among 230,000 | PC12 HTT-Q103 induced, cytoprotection, ATP luminescence, 40 h | AID 1471; note: % of control where 0% means no effect; nearly all actives have a fitted effect of over 45% in size
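Compounds were screened for protection of PC12 cells against cell death after tebufenozide induction (100 nM final) of mutant Huntingtin exon 1 (Q103) fused to GFP.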
Tau fluor counter – counter-screen for tau fibril formation inhibitors | tau K18 P301L Alexa594 fluorescence, heparin fibrillization | AID 1463 | Potency, µM (series often up to 57.7 µM), inactives show top-dose activity change, negative = decrease | hit rate 0.93% among 280,000; note: % is set by controls: 0 for no effect and ±100 for the full control effect; nearly all actives have a fitted effect of over 55% in size
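Human K18 P301L tau (15 uM unlabeled plus 0.24 uM Alexa 594-labeled, final) in 100 mM sodium acetate pH 7 was mixed with compound and 20 uM heparin and incubated 6 hr at 37 C.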
Tau ThT inhib – tau fibrillization inhibition (ThT binding) | recombinant tau K18 P301L, heparin-induced fibrillization, ThT fluorescence | Potency, µM (top dose mostly 57.4 µM), for the others: top-dose activity, negative = inhibition, actives largely listed as inhibitors | hit rate 2.1% among 270,000; note: % is set by controls: 0 for no effect and ±100 for the full control effect; nearly all actives have a fitted effect of over 55% in size
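Using a mix of unlabeled (15 uM) and Alexa 594-labeled (0.24 uM) tau K18 P301L, heparin-triggered fibrillization over 6 hr at 37 C was scored by ThT fluorescence.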
Starred values were filed as active, the others as inactive; [ ] = dose if it differs, or a comment. Calls come from the whole dose curve; as a rule, active = well fitted curve in the direction sought with a large enough effect; inconclusive = small, poorly fitted or top-dose-only effect, or another doubt; inactive = no such curve, though single readings can be large; an effect the other way counts as inactive or inconclusive. Potency is the fitted concentration of half-maximal effect.

O=C(O)C1CCC(NSc2ccccc2[N+](=O)[O-])CC1 (stereo not given) was read as Tau FP inhib 18µM*, HttQ103 aggreg -9%[9.22 µM], HTT ATP protect -10%[10 µM], Tau fluor counter -19% and Tau ThT inhib 16µM*.
For CN=CC1=C(O)c2ccccc2C1=O the results were Tau FP inhib 5%, HttQ103 aggreg 11%, HTT ATP protect 8%, Tau fluor counter 2% and Tau ThT inhib 2%.
For O=C(Nc1cccnc1)C1(F)C(F)(F)C(F)(F)C(F)(F)C(F)(F)C1(F)F the results were Tau FP inhib 2%, HttQ103 aggreg 6.3µM*, HTT ATP protect -54%, Tau fluor counter -5% and Tau ThT inhib -4%.
Screening COc1cc(NC(=O)C2CCN(S(=O)(=O)c3c(C)noc3/C=C/c3c(C)cc(C)cc3C)CC2)cc(OC)c1 returned Tau FP inhib inconclusive, Tau fluor counter -9% and Tau ThT inhib 17%.
CC/C(C)=N\N=C\c1c(O)n(CC)c2cc(C3=NNC(=O)CC3)ccc12 was read as Tau FP inhib -9%, HttQ103 aggreg -24%, HTT ATP protect 3%[10 µM], Tau fluor counter -23% and Tau ThT inhib 16µM*.
Screening COc1cccc(CNc2ncnc3cc(OC)c(OC)cc23)c1 returned Tau FP inhib -8%, HttQ103 aggreg inconclusive, HTT ATP protect 20%[10 µM], Tau fluor counter -16% and Tau ThT inhib -18%.
`C/C(CCC(=O)OC[C@@H]1O[C@H](C#Cc2ccccc2)C=C[C@@H]1Oc1ccc(C)cc1)=N/OC[C@@H](C)[C@H](OCc1ccccc1)C(C)C` gave Tau FP inhib 4%[11.6 µM], HTT ATP protect -12%[10 µM], Tau fluor counter -4%[11.6 µM] and Tau ThT inhib -9%[11.5 µM].
CCc1ccccc1 was read as HTT ATP protect -11%.
For CCCCCC1CC1C(=O)N/N=C/c1ccc(N(C)C)cc1 (stereo not given) the results were Tau FP inhib 4%, HttQ103 aggreg -3%, HTT ATP protect 0%, Tau fluor counter inconclusive and Tau ThT inhib 16µM*.
`O=C(O)c1cccc(C[C@H](Br)C(=O)O)c1` gave HTT ATP protect -18%[10 µM].
C=CCNC1=C(Cl)C(=O)c2ccccc2C1=O was read as Tau FP inhib 2%, HttQ103 aggreg inconclusive, HTT ATP protect 1%[10 µM], Tau fluor counter 7% and Tau ThT inhib 1%.
`COc1ccc(-c2cn[nH]c2-c2ccc(OCc3ccccc3)cc2O)cc1OC` gave Tau FP inhib inconclusive, HttQ103 aggreg -1%[9.22 µM], HTT ATP protect -12%[10 µM], Tau fluor counter 3.2µM*[quencher] and Tau ThT inhib -3%.
For O=C(CC1SC(=Nc2ccccc2)N(CCc2c[nH]c3ccccc23)C1=O)Nc1ccccc1F (stereo not given) the results were Tau FP inhib -6%, HttQ103 aggreg inconclusive, HTT ATP protect 12%[10 µM], Tau fluor counter 13µM*[quencher] and Tau ThT inhib -15%.
For COc1ccc(-c2nc(CSCC(=O)N3CCN(c4ccc(OC)cc4)CC3)c(C)o2)cc1 the results were Tau FP inhib 2%, Tau fluor counter -29% and Tau ThT inhib inconclusive.
COc1cccc(C(=O)N2c3nc(-c4ccco4)nn3C3(CCCCC3)[C@@H]3CCCC[C@@H]32)c1 was read as Tau FP inhib 0%, Tau fluor counter -7% and Tau ThT inhib -9%.
Screening O=C(O)c1ccc(NC2=Nc3cccc4cccc2c34)cc1 returned Tau FP inhib -1%, HttQ103 aggreg -6%[9.22 µM], HTT ATP protect -5%[10 µM] and Tau fluor counter 9%.
Screening CCCS(=O)(=O)O returned HTT ATP protect -7%[10 µM].
For Cc1cc(C)cc(OC(=O)CS(=O)c2ccc(C(F)(F)F)cc2[N+](=O)[O-])c1 (stereo not given) the results were Tau FP inhib inconclusive, HttQ103 aggreg 25%, HTT ATP protect inconclusive, Tau fluor counter inconclusive and Tau ThT inhib 13µM*.
Screening Cc1cc(C)c2c3c(sc2n1)C1(CCSCC1)C(C#N)=C(N)O3 returned Tau FP inhib inconclusive, HttQ103 aggreg -20%, HTT ATP protect 9%[10 µM], Tau fluor counter -25% and Tau ThT inhib -9%.
`COc1cccc(-c2ccc3c(N)c(C(=O)Nc4ccccc4C)sc3n2)c1` gave Tau FP inhib -4%, Tau fluor counter 8.9µM*[quencher] and Tau ThT inhib inconclusive.
For NS(=O)(=O)c1cc2c(cc1Cl)=NC(CCC(=O)O)=NS=2(=O)O the results were HTT ATP protect -11%[10 µM].
